Structures can show the parent of a compound that is named as a salt. ± gives the standard deviation of the averaged measurements.
system: E. coli TESEC Alr+ wild-type control; assay: growth (OD600 after 10 h); higher = more growth (less inhibition); settings: compound 0.1 mM; raw OD600 reference: median of DMSO wells 0.49, cell-free background 0.052
Procedure: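 TESEC Mtb Alr E. coli (ΔaraC ΔtolC ΔentC Δalr ΔdadX, arabinose-inducible Mtb Alr) or the Alr+ wild-type control strain, grown in defined M9-fructose medium without D-alanine in 96-well plates with Prestwick library compounds at 0.1 mM and 1% DMSO. Low Alr induction is 0.1 µM arabinose and high induction is 10 mM arabinose.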

| Compound | growth |
| --- | --- |
| CCn1cc(C(=O)O)c(=O)c2cc3c(cc21)OCO3 [Oxolinic acid] | 0.0605 ± 0.0014 |
| C[N+]1(C)CCCC(OC(=O)C(O)(c2ccccc2)c2ccccc2)C1 (stereo not given) [Mepenzolate bromide] | 0.435 ± 0.012 |
| CN1C[C@H](C(=O)N[C@]2(C)O[C@@]3(O)[C@@H]4CCCN4C(=O)[C@H](Cc4ccccc4)N3C2=O)C[C@@H]2c3cccc4[nH]cc(c34)C[C@H]21 [Dihydroergotamine tartrate] | 0.1077 ± 0.001 |
| CN(C)[C@@H]1C(=O)C(C(N)=O)=C(O)[C@@]2(O)C(=O)C3=C(O)c4c(O)ccc(Cl)c4[C@@](C)(O)[C@H]3C[C@@H]12 [Chlortetracycline hydrochloride] | 0.0491 ± 0.00036 |
| COc1cc2c(cc1OC)C(C)NCC2 (stereo not given) | 0.453 ± 0.034 |
| Oc1cc(Cl)ccc1Oc1ccc(Cl)cc1Cl [Triclosan] | 0.0516 ± 0.0015 |
| CC(=O)O[C@H]1C[C@H](O[C@H]2[C@@H](O)C[C@H](O[C@H]3[C@@H](O)C[C@H](O[C@H]4CC[C@@]5(C)[C@H](CC[C@@H]6[C@@H]5C[C@@H](O)[C@]5(C)[C@@H](C7=CC(=O)OC7)CC[C@]65O)C4)O[C@@H]3C)O[C@@H]2C)O[C@H](C)[C@H]1O[C@@H]1O[C@H](CO)[C@@H](O)[C@H](O)[C@H]1O [Lanatoside C] | 0.528 ± 0.096 |
| CC(=O)OCC(=O)[C@H]1CC[C@H]2[C@@H]3CC[C@H]4C[C@H](O)CC[C@]4(C)[C@H]3C(=O)C[C@]12C [Alfadolone acetate] | 0.474 ± 0.013 |
| COc1cccc(C2(O)CCCCC2CN(C)C)c1 (stereo not given) [Tramadol hydrochloride] | 0.476 ± 0.013 |
| COc1cc2c(c(OC)c1OC)-c1ccc(OC)c(=O)cc1[C@@H](NC(C)=O)CC2 [Colchicine] | 0.6712 ± 0.00062 |
| C[C@]12CCC(=O)C=C1C=C[C@@H]1[C@@H]2CC[C@@]2(C)[C@H]1CC[C@@]2(O)CCC(=O)O [Canrenoic acid potassium salt] | 0.502 ± 0.031 |
| NCC(CC(=O)O)c1ccc(Cl)cc1 (racemic) [Baclofen (R,S)] | 0.456 ± 0.038 |
| CCN[C@@H](C)Cc1cccc(C(F)(F)F)c1 [Dexfenfluramine hydrochloride] | 0.466 ± 0.025 |
| C[C@@H]1C[C@@H]([C@H](O)CC2CC(=O)NC(=O)C2)C(=O)[C@@H](C)C1 [Cycloheximide] | 0.529 ± 0.06 |
| O=c1c2ccccc2[se]n1-c1ccccc1 [Ebselen] | 0.538 ± 0.076 |
| C[C@]12CC[C@@H](O)C[C@H]1CC[C@@H]1[C@@H]2CC[C@]2(C)C(=O)CC[C@@H]12 [3-alpha-Hydroxy-5-beta-androstan-17-one] | 0.262 ± 0.011 |
| NCCCNCCSP(=O)(O)O [Amifostine] | 0.627 ± 0.013 |
| C[N+]12CCC(CC1)C(OC(=O)C(O)(c1ccccc1)c1ccccc1)C2 (stereo not given) [Clidinium bromide] | 0.611 ± 0.031 |
| N[C@@H]1C[C@H]1c1ccccc1 [Tranylcypromine hydrochloride] | 0.529 ± 0.055 |
| C=CC[C@]1(O)CC[C@H]2[C@@H]3CCC4=CC(=O)CCC4=C3C=C[C@@]21C [Altrenogest] | 0.293 ± 0.0069 |

| Compound | growth |
| --- | --- |
| CN(C)C(=O)Oc1ccc[n+](C)c1 [Pyridostigmine iodide] | 0.436 ± 0.011 |
| C[N+]1(C)[C@@H]2CC[C@H]1C[C@@H](OC(=O)C(CO)c1ccccc1)C2 (stereo not given in full) [Methylatropine nitrate] | 0.707 ± 0.049 |
| CN1[C@@H]2CC[C@H]1C[C@@H](OC1c3ccccc3CCc3ccccc31)C2 [Deptropine citrate] | 0.04883 ± 0.00038 |
| COc1ccc(CN2CCNCC2)c(OC)c1OC [Trimetazidine dihydrochloride] | 0.584 ± 0.012 |
| C=CCC1(CC(C)C)C(=O)NC(=O)NC1=O [Butalbital] | 0.516 ± 0.029 |
| NCCc1c[nH]c2ccc(O)cc12 [Serotonin hydrochloride] | 0.475 ± 0.0089 |
| COP(=O)(OC)C(O)C(Cl)(Cl)Cl (stereo not given) [Trichlorfon] | 0.505 ± 0.046 |
| O=c1[nH]oc2c1CCNC2 [THIP Hydrochloride] | 0.539 ± 0.087 |
| c1ccc2c(c1)OCC(C1=NCCN1)O2 (stereo not given) [Idazoxan hydrochloride] | 0.598 ± 0.015 |
| CNC(=O)Oc1ccc2c(c1)[C@]1(C)CCN(C)[C@@H]1N2C [Eserine hemisulfate salt] | 0.423 ± 0.028 |
| COc1ccc(Cc2nccc3cc(OC)c(OC)cc23)cc1OC [Papaverine hydrochloride] | 0.579 ± 0.04 |
| C[N+]1([O-])[C@@H]2C[C@@H](OC(=O)[C@H](CO)c3ccccc3)C[C@H]1[C@@H]1O[C@@H]12 (stereo not given in full) [Scopolamin-N-oxide hydrobromide] | 0.472 ± 0.045 |
| C[C@]12CC[C@H](O)C[C@H]1CC[C@@H]1[C@@H]2CC[C@]2(C)[C@@H](C3=CC(=O)OC3)CC[C@]12O [Digitoxigenin] | 0.439 ± 0.016 |
| C[C@]12C/C(=C/O)C(=O)C[C@@H]1CC[C@@H]1[C@@H]2CC[C@@]2(C)[C@H]1CC[C@]2(C)O [Oxymetholone] | 0.462 ± 0.01 |
| CCC1(C)CC(=O)NC(=O)C1 [Bemegride] | 0.467 ± 0.024 |
| O=C(O)CCCc1ccc(N(CCCl)CCCl)cc1 [Chlorambucil] | 0.537 ± 0.095 |
| C[C@]12CC[C@H]3[C@@H](CCC4=CC(=O)CC[C@@H]43)[C@@H]1CC[C@@H]2O [Nandrolone] | 0.423 ± 0.015 |
| NC(=O)C[S+]([O-])C(c1ccccc1)c1ccccc1 (stereo not given) [Modafinil] | 0.634 ± 0.016 |
| C[C@]12N[C@H](Cc3ccccc31)c1ccccc12 [Dizocilpine maleate] | 0.54 ± 0.094 |
| C#CCN(C)[C@H](C)Cc1ccccc1 [Selegiline hydrochloride] | 0.441 ± 0.043 |

— the supplement of paper PMC9262897, “Low-cost anti-mycobacterial drug discovery using engineered E. coli” (Nature Communications, 2022)
